PubChem BioAssay (NCI)
The panel holds about 79,000 compounds, 15% with a hit somewhere; the sample as a whole holds those more often. Activity calls are given as the source filed them. Cut-off read from the data, not from the text of the source: active = growth inhibition above about 70%; inactive = the rest. Where a SMILES comes first, the peptide text is derived from it. [ ]: non-standard residue; d: D form. The star is where a group is joined. Nle = CCCC[CH](N)C(=O)O; Cbz = O=C(OCc1ccccc1)*

Legend:
[1] = NCI Yeast Anticancer Drug Screen. Data for the rad50 strain (AID 155);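 note: 0% = growth of vehicle-only cultures of the same strain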; settings: S. cerevisiae rad50 strain growth inhibition; at 50.0 µM; stronger effect = higher value
Outline: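 Relative growth inhibition (compound vs vehicle) was measured in yeast with a defined repair-gene alteration.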

[2] = NCI Yeast Anticancer Drug Screen. Data for the mec2-1 strain (AID 157); settings: S. cerevisiae mec2-1 strain, at 50.0 µM, stronger effect = higher value
Outline: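 Vehicle-treated cultures served as reference for growth inhibition of compound-exposed mec2-1 yeast.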

[3] = NCI Yeast Anticancer Drug Screen. Data for the sgs1 mgt1 strain (AID 161);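 note: 0% = growth of cultures given vehicle only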; settings: S. cerevisiae sgs1 mgt1 strain, at 50.0 µM, stronger effect = higher value
Outline: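 Test agents were incubated with a DNA-repair-mutant yeast strain. Growth was then read and compared against vehicle-treated controls.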

[4] = NCI Yeast Anticancer Drug Screen. Data for the cln2 rad14 strain (AID 165);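 note: 0% = growth equal to vehicle treated cultures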; settings: S. cerevisiae cln2 rad14 strain, at 50.0 µM, stronger effect = higher value
Outline: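 Each compound was tested on cln2 rad14 yeast. Inhibition of growth was calculated against vehicle-exposed controls.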

[5] = NCI Yeast Anticancer Drug Screen. Data for the bub3 strain (AID 167); settings: S. cerevisiae bub3 mutant strain, at 50.0 µM, stronger effect = higher value
Outline: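 Screening used yeast with an engineered genetic alteration affecting cell cycle control. Compound-exposed cultures were compared with vehicle cultures, and reduced growth was taken as inhibition.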

[6] = NCI Yeast Anticancer Drug Screen. Data for the mlh1 rad18 strain (AID 175); settings: S. cerevisiae mlh1 rad18 strain growth inhibition; at 50.0 µM; stronger effect = higher value
Outline: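 Vehicle-treated cultures served as the reference for growth inhibition in a yeast strain carrying DNA damage repair alterations exposed to each compound.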

Measured: growth inhibition

COC(=O)c1s/c(=N\C(=S)N(C)C)n(-c2ccc(Cl)cc2)c1C(=O)OC
inactive: [1] -0.4% | [2] 2.25% | [3] -4.1% | [4] -40.1% | [5] -21.9% | [6] -3.2%

N#CC(C(=O)O)C1(C(C#N)C(=O)O)CCN(Cc2ccccc2)CC1 (configuration not stated)
inactive: [1] -9.9% | [2] -5.1% | [3] 40.5% | [4] -21.9% | [5] -2.15% | [6] -10.1%

CC(C)[N+](=C1O[B-](c2ccccc2)(c2ccccc2)O[B-]1(c1ccccc1)[C+]1CCCCC1)C(C)C (configuration not stated)
inactive: [1] -51.1% | [2] -4.45% | [3] 10.8% | [4] 19.8% | [5] 2.15% | [6] 2.2%

O=C(O)CC(Sc1ccccc1)c1ccccc1 (configuration not stated)
inactive: [1] 12.9% | [2] -9.2% | [3] -2.8% | [4] 32% | [5] 45.7% | [6] 7.7%

CC(C)(C)NC1=NCCNC(c2ccccc2)=C1
inactive: [1] -33.5% | [2] -52.2% | [3] -19.4% | [4] -4.65% | [5] -30.8% | [6] -23.9%

Cc1ccc(S(=O)(=O)OC2C(C)(C)C(=O)C2(C)C)cc1
inactive: [1] 7.45% | [2] -2.15% | [3] -0.05% | [4] -11.7% | [5] 17.6% | [6] 8.35%

Cc1nc(C)c(N2CCN(C(=O)NC(CCC(=O)O)C(=O)O)CC2)c(=O)[nH]1 (configuration not stated)
inactive: [1] -80.7% | [2] 8.95% | [3] -28.3% | [4] 18.4% | [5] -1.25% | [6] -40.6%

C=C1C(=O)C[C@@H]2CC(C)(C)C[C@]12CC(=O)O
inactive: [1] -11.1% | [2] -41.5% | [3] -1.65% | [4] -7.05% | [5] -9.15% | [6] -17.1%

CC(O)(c1ccc(Cl)cc1)c1ccc(Cl)cc1
inactive: [1] -4.05% | [2] -18.9% | [3] 1.2% | [4] -52.6% | [5] -8.75% | [6] -15.8%

Cc1ccc(NC(=O)COc2cc(Cl)c(Cl)cc2Cl)c([N+](=O)[O-])c1
inactive: [1] -28.9% | [2] -4.8% | [3] -11.8% | [4] -0.55% | [5] -0.2% | [6] -0.4%

CC1(C)C2CCC1(C)C(S)C2 (configuration not stated)
inactive: [1] 7.5% | [2] -1% | [3] -2.75% | [4] -57.1% | [5] -2% | [6] 11.9%

CC1(C)C2CCC1(C)C(NC(N)=O)C2 (configuration not stated)
inactive: [1] -10% | [2] 6.45% | [3] -8.95% | [4] -6.6% | [5] 2.3% | [6] 10.5%

c1cnc2c3ccncc3c3nc(-c4ccncc4)[nH]c3c2c1
inactive: [1] -10.2% | [2] -12.8% | [3] -11.3% | [4] -34.8% | [5] -17.3% | [6] -17.2%

CCCCC(NC(=O)C(Cc1ccccc1)NC(=O)OCc1ccccc1)C(=O)O (stereo not drawn) (Cbz-Phe-[Nle]-OH; configuration not given here)
inactive: [1] 5.9% | [2] -1.2% | [3] -4.3% | [4] -31.8% | [5] -3.2% | [6] 9.05%

NCC(NC(=O)OCc1ccccc1)C(=O)O (configuration not stated)
inactive: [1] 3.2% | [2] 12.4% | [3] 3.3% | [4] 19.1% | [5] 5.7% | [6] 32.1%

CCOC(=O)/C(F)=C/c1cccc(C)c1
inactive: [1] -5.05% | [2] -23% | [3] -17.9% | [4] -4.7% | [5] -5.45% | [6] -3.1%

CC1C(C)(C)P(=O)(OCCOP2(=O)C(C)(C)C(C)C2(C)C)C1(C)C (configuration not stated)
inactive: [1] 35% | [2] -0.85% | [3] 22.2% | [4] -9.6% | [5] 3.75% | [6] 7.25%

O=P(CCC(O)c1ccccc1)(c1ccccc1)c1ccccc1 (configuration not stated)
inactive: [1] -7.45% | [2] 5.65% | [3] -0.65% | [4] 0.5% | [5] -9.6% | [6] 9.8%

O=C(NI1OC(=O)c2ccccc21)c1ccc(Cl)cc1
inactive: [1] -9% | [2] 6.05% | [3] -38% | [4] -17.5% | [5] -33.6% | [6] -5.6%

O=C(Nc1ccccc1[N+](=O)[O-])C(=O)C(C(=O)c1ccccc1-c1ccccc1)C1OC(=O)c2ccccc21 (configuration not stated)
inactive: [1] 10.9% | [2] 0.6% | [3] 6.05% | [4] -51.4% | [5] 2.3% | [6] 9.55%

COc1ccc2c(=O)cc(-c3ccncc3)oc2c1OC
inactive: [1] 40.2% | [2] 7.8% | [3] -4.05% | [4] 2.3% | [5] -47% | [6] 31.2%

COC(=O)C1Cc2ccc(C)cc2C1=O (configuration not stated)
inactive: [1] -37.7% | [2] -4.6% | [3] -1.95% | [4] 26.1% | [5] 15.4% | [6] -4.3%

CCCC(C)(O)C(C)(C)C (configuration not stated)
inactive: [1] 6.85% | [2] 8.65% | [3] 8% | [4] 11.7% | [5] 28.8% | [6] -2.15%

CC(=O)Nc1cc(Br)cc2c1-c1ccc(Br)cc1C2
inactive: [1] 36.7% | [2] 14.7% | [3] 16.2% | [4] 8.2% | [5] 5.3% | [6] 23.4%

Cc1ccc(C)c(NC(=O)C2C(=O)C(=O)N(c3cc(C)ccc3C)C2=O)c1 (configuration not stated)
inactive: [1] 29.4% | [2] -8.3% | [3] -18.5% | [4] 7.2% | [5] -0.95% | [6] 10.7%

COc1ccc(/C=C2\N=C(c3ccc(N)cc3)OC2=O)cc1OC
inactive: [1] 10.1% | [2] -0.05% | [3] 13.2% | [4] 20.1% | [5] 10.3% | [6] 19.9%

COc1ccc(C(Cc2cc(OC)c(OC)cc2Br)NC=O)cc1OC (configuration not stated)
inactive: [1] 0.3% | [2] 7.35% | [3] -7.55% | [4] -3.15% | [5] 5% | [6] 31.4%

CC12CCC=CC1=CC(=O)CC2 (configuration not stated)
inactive: [1] 1.35% | [2] 16.5% | [3] 1.05% | [4] 4.65% | [5] -6.8% | [6] 32.9%

Cc1cccc2c1Oc1ccccc1C2NC(=O)OCCCl (configuration not stated)
inactive: [1] 1.8% | [2] 13.1% | [3] 8.7% | [4] -37% | [5] 0.85% | [6] 12.8%

Nc1ccccc1C(=O)ONC(=O)c1ccccc1
active: [1] 99.5% | [2] 99.6% | [3] 99.5% | [4] 99% | [5] 99.3% | [6] 99.3%

CCCCOS(=O)OCCCC
inactive: [1] 22.7% | [2] 29.5% | [3] -6.1% | [4] 13.2% | [5] 0.15% | [6] -14.8%

O/N=C1/CCCCCC1NO (configuration not stated)
inactive: [1] -23.8% | [2] -24.1% | [3] -22.7% | [4] 15.4% | [5] -18.1% | [6] -13.1%

O=C1NC(=O)C(CN2C(=O)/C(=C/c3cccc(O)c3)SC2=S)C(=O)N1
inactive: [1] -55.2% | [2] -20.8% | [3] -29.7% | [4] -20.6% | [5] -20.4% | [6] -71.8%

CC(=O)Nc1cc2cc(NS(=O)(=O)c3cc(C(F)(F)F)cc(C(F)(F)F)c3)ccc2oc1=O
inactive: [1] 0% | [2] -10.2% | [3] -4.9% | [4] 17.4% | [5] -9.95% | [6] 10.9%

N=C(CNC(=O)OCc1ccccc1)N1CCCC1C(=O)O (configuration not stated)
inactive: [1] 13.6% | [2] 2.8% | [3] 0.9% | [4] -1.7% | [5] -1.8% | [6] -6.95%

CCOC(=O)c1cnc2cc3c(cc2c1Nc1cccc(C)c1)OCO3
inactive: [1] -9.9% | [2] -5% | [3] -5.85% | [4] -57.8% | [5] -1.45% | [6] -6%

CCN(CC)CC#CCOc1ccc(/C=C/c2ccccn2)cc1
inactive: [1] 0.35% | [2] -13.4% | [3] 7.1% | [4] -14% | [5] 5.65% | [6] -21.4%

Cc1cc(C(C)C)c(C)cc1C(C)C
inactive: [1] -18.9% | [2] -4.25% | [3] -14.4% | [4] -7% | [5] -6.2% | [6] -4.15%

Cc1cccc(C(C#N)c2ccc(N)cc2)c1 (configuration not stated)
inactive: [1] -35.2% | [2] -61% | [3] -4.65% | [4] 11.7% | [5] -46% | [6] -18.4%

Cc1cccc(NCc2ccncc2)n1
inactive: [1] 19.2% | [2] 9.2% | [3] 26.8% | [4] 2.15% | [5] 1.85% | [6] 6.75%

Cc1ccc(/C=C/C(=O)c2sc(-n3nc(-c4ccccc4)cc3-c3ccccc3)nc2C)cc1
inactive: [1] -2.3% | [2] -6.85% | [3] -29.9% | [4] 5.6% | [5] 20.1% | [6] -7.4%

O=C(O)CNCc1ccc2c(c1)OCCO2
inactive: [1] 6.7% | [2] 15.7% | [3] -10.4% | [4] -3.35% | [5] -3.5% | [6] -15.8%
